Reference: PubChem BioAssay (EPA / NIEHS)
Where “and” joins values, the source holds several entries; their conditions need not be identical. Equal values may be shown once. Some compounds were tested as several samples or in several runs, with calls that do not always agree. Calls of active or inactive are those of the source. The calls were made as follows: active = hit-call score of the fitted dose curve at least 0.9, where 1 is the maximum; inactive = score below 0.9.

Key:
[1] = read-out: Interleukin-6 (IL6), IL6 (gene 3569); test: BSK_CASM3C_IL6: BioMAP Diversity Plus: CASM3C Assay for Interleukin-6 (IL6) Biomarker Activity for (AID 2283040); conditions: primary human coronary artery smooth muscle cells; actives raise or lower the signal
[2] = read-out: Tissue plasminogen activator (tPA), PLAT (gene 5327); test: BSK_BE3C_tPA: BioMAP Diversity Plus: BE3C Assay for Tissue plasminogen activator (tPA) Biomarker Activity (AID 2283041); conditions: primary human bronchial epithelial cells; actives raise or lower the signal
Procedure, shortened: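 Bidirectional curve fitting relative to DMSO defined activity, with tPA detected by ELISA in chemically treated human bronchial epithelial primary cells at 24 hours.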

[3] = read-out: Interleukin-8 (IL8), CXCL8 (gene 3576); test: BSK_CASM3C_IL8: BioMAP Diversity Plus: CASM3C Assay for Interleukin-8 (IL8) Biomarker Activity (AID 2283042); conditions: primary human coronary artery smooth muscle cells; actives raise or lower the signal;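 also: IL-8 protein level quantified by ELISA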
[4] = read-out: Human Leukocyte Antigen - DR isotype (HLADR), HLA-DRA (gene 3122); test: BSK_CASM3C_HLADR: BioMAP Diversity Plus: CASM3C Assay for Human Leukocyte Antigen - DR isotype (HLADR) Biomarker Activity (AID 2283043); conditions: primary human coronary artery smooth muscle cells; actives raise or lower the signal;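 also: cell-surface HLA-DR protein level quantified by ELISA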
[5] = read-out: Macrophage colony-stimulating factor (MCSF), CSF1 (gene 1435); test: BSK_CASM3C_MCSF: BioMAP Diversity Plus: CASM3C Assay for Macrophage colony-stimulating factor (MCSF) Biomarker Activity (AID 2283044); conditions: primary human coronary artery smooth muscle cells; actives raise or lower the signal;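 also: M-CSF protein amount quantified by ELISA after 24 h exposure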
[6] = read-out: Low-density lipoprotein receptor (LDLR), LDLR (gene 3949); test: BSK_CASM3C_LDLR: BioMAP Diversity Plus: CASM3C Assay for Low-density lipoprotein receptor (LDLR) Biomarker Activity (AID 2283045); conditions: primary human coronary artery smooth muscle cells; actives raise or lower the signal;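 also: LDLR protein level on the cell surface quantified by ELISA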
[7] = read-out: Monocyte Chemoattractant Protein-1 (MCP1), CCL2 (gene 6347); test: BSK_CASM3C_MCP1: BioMAP Diversity Plus: CASM3C Assay for Monocyte Chemoattractant Protein-1 (MCP1) Biomarker Activity (AID 2283046); conditions: primary human coronary artery smooth muscle cells; actives raise or lower the signal;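 also: MCP-1 level quantified by ELISA 24 h after dosing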
[8] = BSK_CASM3C_Proliferation: Cell Proliferation Assessment in the BioMAP Diversity Plus: CASM3C Assay (AID 2283047); conditions: primary human coronary artery smooth muscle cells;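 also: sulforhodamine B total protein stain as relative cell number at 560 nm; sub-confluent cells exposed 48 h before staining; fitted both ways against DMSO so gain or loss of cell number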
[9] = read-out: Monokine induced gamma interferon (MIG), CXCL9 (gene 4283); test: BSK_CASM3C_MIG: BioMAP Diversity Plus: CASM3C Assay for Monokine induced gamma interferon (MIG) Biomarker Activity (AID 2283048); conditions: primary human coronary artery smooth muscle cells; actives raise or lower the signal;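 also: MIG protein level measured by ELISA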
[10] = read-out: serum amyloid A (SAA), SAA1 (gene 6288); test: BSK_CASM3C_SAA: BioMAP Diversity Plus: CASM3C Assay for serum amyloid A (SAA) Biomarker Activity (AID 2283049); conditions: primary human coronary artery smooth muscle cells; actives raise or lower the signal;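 also: SAA protein level quantified by ELISA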
[11] = BSK_CASM3C_SRB: Viability Assessment in the BioMAP Diversity Plus: CASM3C Assay (AID 2283050); conditions: primary human coronary artery smooth muscle cells;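 also: total protein by SRB staining as cytotoxicity measure in parallel cultures; cells exposed to compound for 24 h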
[12] = read-out: Thrombomodulin, THBD (gene 7056); test: BSK_CASM3C_Thrombomodulin: BioMAP Diversity Plus: CASM3C Assay for Thrombomodulin Biomarker Activity (AID 2283051); conditions: primary human coronary artery smooth muscle cells; actives raise or lower the signal;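 also: thrombomodulin protein level measured by ELISA 24 h after dosing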
[13] = read-out: Tissue Factor, F3 (gene 2152); test: BSK_CASM3C_TissueFactor: BioMAP Diversity Plus: CASM3C Assay for Tissue Factor Biomarker Activity (AID 2283052); conditions: primary human coronary artery smooth muscle cells; actives raise or lower the signal;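 also: cell surface tissue factor protein level read by ELISA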
[14] = read-out: Interferon-gamma inducible Protein 10 (IP10), CXCL10 (gene 3627); test: BSK_hDFCGF_IP10: BioMAP Diversity Plus: hDFCGF Assay for Interferon-gamma inducible Protein 10 (IP10) Biomarker Activity (AID 2283053); conditions: primary human foreskin fibroblasts; actives raise or lower the signal
Procedure, shortened: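 IP-10 levels, quantified by ELISA, are taken from human foreskin fibroblast cultures 24 h after chemical treatment, with DMSO serving as negative control and baseline for bidirectional analysis.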

[15] = read-out: Urokinase-type plasminogen activator receptor (uPAR), PLAUR (gene 5329); test: BSK_CASM3C_uPAR: BioMAP Diversity Plus: CASM3C Assay for Urokinase-type plasminogen activator receptor (uPAR) Biomarker Activity (AID 2283054); conditions: primary human coronary artery smooth muscle cells; actives raise or lower the signal;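 also: cell-surface uPAR protein level quantified by ELISA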
[16] = read-out: Vascular cell adhesion molecule 1 (VCAM1), VCAM1 (gene 7412); test: BSK_CASM3C_VCAM1: BioMAP Diversity Plus: CASM3C Assay for Vascular cell adhesion molecule 1 (VCAM1) Biomarker Activity (AID 2283055); conditions: primary human coronary artery smooth muscle cells; actives raise or lower the signal;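 also: VCAM-1 protein level quantified by ELISA on the cells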
[17] = read-out: Epidermal growth factor receptor (EGFR), EGFR (gene 1956); test: BSK_hDFCGF_EGFR: BioMAP Diversity Plus: hDFCGF Assay for Epidermal growth factor receptor (EGFR) Biomarker Activity (AID 2283057); conditions: primary human foreskin fibroblasts; actives raise or lower the signal
Procedure, shortened: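 Measured by ELISA: EGFR levels on primary human foreskin fibroblasts 24 h after chemical treatment, analysed relative to DMSO with bidirectional fitting.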

[18] = read-out: Interleukin-8 (IL8), CXCL8 (gene 3576); test: BSK_hDFCGF_IL8: BioMAP Diversity Plus: hDFCGF Assay for Interleukin-8 (IL8) Biomarker Activity (AID 2283058); conditions: primary human foreskin fibroblasts; actives raise or lower the signal
Procedure, shortened: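 IL-8 levels from compound-treated primary human fibroblasts were read by ELISA at 24 h, with DMSO serving as baseline for bidirectional fitting.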

[19] = BSK_hDFCGF_Proliferation: Cell Proliferation Assessment in the BioMAP Diversity Plus: hDFCGF Assay (AID 2283059); conditions: primary human foreskin fibroblasts;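 also: curves fitted for both rise and fall of signal versus DMSO baseline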
Procedure, shortened: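 Primary human foreskin fibroblasts, sub-confluent; […]; 10% TCA fix, 0.1% SRB stain, A560 total protein. Gain/loss fitted bidirectionally vs DMSO control.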

[20] = read-out: Collagen III, COL3A1 (gene 1281); test: BSK_hDFCGF_CollagenIII: BioMAP Diversity Plus: hDFCGF Assay for Collagen III Biomarker Activity (AID 2283056); conditions: primary human foreskin fibroblasts; actives raise or lower the signal
Procedure, shortened: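 Cells: human foreskin fibroblasts, primary. Dosing followed by 24 h incubation, then ELISA for collagen III. Both increases and decreases scored relative to DMSO.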

Measured: AC50

C=CC(F)(F)C(F)(F)C(F)(F)C(F)(F)C(F)(F)C(F)(F)C(F)(F)C(F)(F)C=C
not listed: [20]
inactive: all other assays above

OCC(F)(F)C(F)(F)C(F)(F)C(F)(F)C(F)(F)C(F)F
not listed: [20]
inactive: all other assays above

O=C(O)C(F)(F)C(F)(F)C(F)(F)F
not listed: [20]
inactive: all other assays above

C=C(C)C(=O)OCC(F)(F)C(F)(F)C(F)(F)C(F)(F)C(F)(F)C(F)(F)C(F)(F)F
inactive: all assays above

O=S(=O)(OCCOC(F)(F)F)C(F)(F)F
not listed: [20]
inactive: all other assays above

FC(F)(Br)C(F)(F)C(F)(F)C(F)(F)C(F)(F)C(F)(F)Br
not listed: [20]
inactive: all other assays above

O[Si](c1ccccc1)(c1ccccc1)c1ccccc1
active: [8] 20 µM | [19] 20 µM
not listed: [20]
inactive: all other assays above

FC(F)(F)C(F)(F)CNCC(F)(F)C(F)(F)F
inactive: [1] | [2] | [3] | [4] | [5] | [6] | [7] | [8] | [9] | [10] | [11] | [12] | [13] | [14] | [15] | [16] | [17] | [18] | [19]
active: [17] 7.57 µM

CCN(CC)c1ccc2c(C)cc(=O)oc2c1
active: [6] 31.3 µM | [19] 24 µM
not listed: [20]
inactive: all other assays above

O=S(=O)(O)C(F)(F)C(F)(F)C(F)(F)C(F)(F)C(F)(F)C(F)(F)C(F)(F)F
not listed: [20]
inactive: all other assays above

O=C(O)C(F)(F)C(F)(F)C(F)(F)C(F)(F)C(F)(F)C(F)(F)C(F)(F)C(F)(F)Cl
active: [2] 30 µM and 20.4 µM | [14] 39.2 µM and 41.9 µM | [17] 7.33 µM and 55.2 µM | [19] 43.1 µM and 45.7 µM
not listed: [20]
inactive: all other assays above

OCC(F)(F)C(F)(F)C(F)(F)C(F)(F)C(F)(F)C(F)(F)F
active: [8] 46.6 µM and 54.9 µM | [14] 55.1 µM and 41.2 µM | [19] 56.1 µM and 54.4 µM
not listed: [20]
inactive: all other assays above

FC(F)(F)C(F)(F)C(F)(F)C(F)(F)C(F)(F)C(F)(F)C(F)(F)I
active: [19] 2.64 µM
inactive: [1] | [2] | [3] | [4] | [5] | [6] | [7] | [8] | [9] | [10] | [11] | [12] | [13] | [14] | [15] | [16] | [20] | [17] | [18] | [19]

CC(CCl)OP(=O)(OC(C)CCl)OC(C)CCl (configuration not stated)
active: [5] 0.0398 µM | [7] 0.0191 µM
not listed: [20]
inactive: all other assays above

CCCCCCC(C)OC(=O)CCCCC(=O)OC(C)CCCCCC (configuration not stated)
not listed: [20]
inactive: all other assays above

O=C(O)C=C(C(F)(F)F)C(F)(F)F
inactive: [3] | [5] | [6] | [7] | [10] | [11] | [12] | [13] | [14] | [15] | [17] | [18] | [19]
active: [1] 13.2 µM and 1.37 µM | [2] 8.7 µM and 1.53 µM | [4] 9.93 µM and 597 nM | [8] 30 µM | [9] 27.4 µM and 220 nM | [16] 12.5 µM and 5.23 µM | [19] 21.9 µM

C=CC(=O)OCC(F)(F)C(F)(F)C(F)(F)C(F)(F)C(F)(F)C(F)(F)C(F)(F)F
active: [19] 17.5 µM and 46.3 µM
not listed: [20]
inactive: all other assays above

FC(F)(F)C(F)(F)C(F)(F)C(F)(F)C(F)(F)C(F)(F)C(F)(F)C(F)(F)F
not listed: [20]
inactive: all other assays above

CCCCNc1ccccc1
not listed: [20]
inactive: all other assays above

CCCCCCCCCCCCCCCC[N+](C)(C)Cc1ccccc1
inactive: [12] | [17]
active: [1] 3.74 µM | [2] 7.03 µM | [3] 4.79 µM | [4] 2.56 µM | [5] 1.89 µM | [6] 9.64 µM | [7] 3.5 µM | [8] 1.29 µM | [9] 5.11 µM | [10] 2.59 µM | [11] 5.23 µM | [13] 7.36 µM | [14] 2.56 µM | [15] 7.8 µM | [16] 4.2 µM | [18] 3.86 µM | [19] 0.59 µM

CCCCCCCOC(=O)c1ccccc1C(=O)OCCCCCCC
not listed: [20]
inactive: all other assays above

CCCCCCCCC(F)(F)C(F)(F)C(F)(F)C(F)(F)C(F)(F)C(F)(F)F
not listed: [20]
inactive: all other assays above

O=C(CC(=O)C(F)(F)C(F)(F)F)C(F)(F)F
not listed: [20]
inactive: all other assays above
